# Activity calls are given as the source filed them. Unless noted, no rule for the calls is given here.
# Experiments:
# [1] = HepG2 liver cancer cell viability effects, profiling panel, resazurin fluorescence, 24 h, PK04 Diversity Set (AID 1172); details: higher = more signal
# [2] = basal S. cerevisiae growth modulation, no modifier, primary screen, OD600, strain BY4716, 24 h, basal condition (AID 1173); details: OD600, 24 h, higher = more signal, called active from +8 up or from −8 down
# [3] = MM1S myeloma cell viability, profiling panel, resazurin fluorescence, basal, 24 h, PK04 Diversity Set (AID 1174); details: higher = more signal, called active from +8 up or from −8 down;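 also: MM1S multiple myeloma cell line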
# [4] = biological target: Dihydroorotate dehydrogenase (quinone), mitochondrial (Plasmodium falciparum (isolate 3D7)) (UniProt Q08210); assay: PfDHODH enzyme inhibitors, primary screen, biochemical, C-terminal His tag, absorbance 600 nm (AID 1175); details: DCIP absorbance 600 nm, higher = more signal, called active from +8 up or from −8 down;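 also: recombinant parasite enzyme with a five histidine tag at its C terminus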
# [5] = P. aeruginosa biofilm formation inhibitors, primary screen, strain PAO1, LB-PBS medium, absorbance 600 nm (AID 1176); details: P. aeruginosa PAO1 growth/biofilm, A600, 12 h; higher = more signal
# [6] = S. cerevisiae RM11-1a growth modifiers, primary screen, strain RM11-1a, OD600, basal, 24 h (AID 1177); details: OD600, 24 h, higher = more signal, called active from +8 up or from −8 down;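 also: cultures grown under basal conditions with no added stressor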
# [7] = E. coli acrAB mutant growth effects, primary screen, E. coli filamentation inducers, strain DRC39, OD650, 24 h (AID 1178); details: higher = more signal, called active from +8 up or from −8 down;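 also: growth measured as culture turbidity by optical density at 650 nm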
# [8] = E. coli acrAB mutant growth effects, primary screen, E. coli filamentation inducers, strain DRC39, OD650, 48 h (AID 1179);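 also: screen aims at cell division blockers that make cells filament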; details: E. coli DRC39 delta-acrAB growth, higher = more signal, called active from +8 up or from −8 down
# [9] = RPMI8226 myeloma cell viability, profiling panel, resazurin fluorescence, basal, 24 h, PK04 Diversity Set (AID 1180); details: higher = more signal;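 also: RPMI8826 multiple myeloma cell line at 5000 cells per well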
# [10] = biological target: E3 ubiquitin-protein ligase XIAP (Homo sapiens) (UniProt P98170); assay: XIAP binders, primary screen, biophysical, small-molecule microarray, fluorescence 635 nm (AID 1181); details: small-molecule microarray binding, higher = more signal;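 also: score merges 667 nm emission and signal to noise over triplicate slides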
# [11] = system: XIP peptide (Xip251-270) binding; assay: small-molecule binders of XIP peptide, primary screen, biochemical, small-molecule microarray, fluorescence 635/667 nm, 0.1 µg/mL protein (AID 1182); details: fluorescent protein binding, 635 nm, higher = more signal, called active from +8 up or from −8 down
# XIP peptide (Xip251-270) = assay: small-molecule binders of XIP peptide, primary screen, biochemical, small-molecule microarray, fluorescence 635/667 nm, 0.5 µg/mL protein (AID 1183); details: small-molecule microarray binding, fluorescence 635 nm; higher = more signal
# [12] = Plasmodium falciparum growth inhibition, primary screen, strain 3D7, DAPI fluorescence, 100 nL (AID 1184);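 also: parasites grown inside human red blood cells in medium with human serum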; details: P. falciparum 3D7 growth, 3 d, higher = more signal
# [13] = biological target: Homeobox protein Hox-A13 (Mus musculus) (UniProt Q62424); assay: inhibitors of HoxA13-DNA binding, primary screen, biochemical, fluorescence polarization, labeled oligonucleotide (AID 1185); details: 15 min, higher = more signal, called active from +8 up or from −8 down
# [14] = inhibitors of hydroxyurea-induced Chk1 phosphorylation, primary screen, imaging, HeLa, phospho-Chk1 antibody, percent positive cells (AID 1186); details: hydroxyurea-induced phospho-Chk1 immunofluorescence imaging, higher = more signal
# [15] = inhibitors of hydroxyurea-induced Chk1 phosphorylation, primary screen, imaging, HeLa, phospho-Chk1 nuclear intensity (AID 1187); details: hydroxyurea-induced phospho-Chk1 immunofluorescence imaging, higher = more signal
# Homeobox protein Hox-A13 (Mus musculus), sequence (Q62424 whole entry, looked up): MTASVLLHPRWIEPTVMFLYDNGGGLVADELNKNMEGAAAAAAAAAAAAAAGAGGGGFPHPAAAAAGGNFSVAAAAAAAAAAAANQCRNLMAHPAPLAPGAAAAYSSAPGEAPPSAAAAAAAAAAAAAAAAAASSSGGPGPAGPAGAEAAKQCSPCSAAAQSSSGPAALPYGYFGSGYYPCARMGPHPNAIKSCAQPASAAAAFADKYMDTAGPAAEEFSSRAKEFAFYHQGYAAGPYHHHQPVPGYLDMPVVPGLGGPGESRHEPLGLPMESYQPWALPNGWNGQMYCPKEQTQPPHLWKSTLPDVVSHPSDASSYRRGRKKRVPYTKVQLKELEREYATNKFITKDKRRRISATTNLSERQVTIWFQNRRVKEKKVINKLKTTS
# E3 ubiquitin-protein ligase XIAP (Homo sapiens), sequence (P98170 whole entry, looked up): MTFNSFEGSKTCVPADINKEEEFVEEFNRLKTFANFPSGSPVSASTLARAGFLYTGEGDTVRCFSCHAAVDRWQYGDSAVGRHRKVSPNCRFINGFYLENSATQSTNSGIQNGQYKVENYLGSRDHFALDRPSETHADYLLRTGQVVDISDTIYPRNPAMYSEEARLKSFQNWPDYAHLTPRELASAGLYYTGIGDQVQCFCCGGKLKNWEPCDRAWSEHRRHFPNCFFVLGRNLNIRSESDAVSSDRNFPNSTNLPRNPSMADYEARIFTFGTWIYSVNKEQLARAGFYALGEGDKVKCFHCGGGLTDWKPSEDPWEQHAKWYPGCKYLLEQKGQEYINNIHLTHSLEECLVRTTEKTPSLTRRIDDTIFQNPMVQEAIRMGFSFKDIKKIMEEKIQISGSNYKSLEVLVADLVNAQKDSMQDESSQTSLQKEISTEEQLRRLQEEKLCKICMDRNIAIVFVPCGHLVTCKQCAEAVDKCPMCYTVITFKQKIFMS
# Dihydroorotate dehydrogenase (quinone), mitochondrial (Plasmodium falciparum (isolate 3D7)), sequence (Q08210 whole entry, looked up): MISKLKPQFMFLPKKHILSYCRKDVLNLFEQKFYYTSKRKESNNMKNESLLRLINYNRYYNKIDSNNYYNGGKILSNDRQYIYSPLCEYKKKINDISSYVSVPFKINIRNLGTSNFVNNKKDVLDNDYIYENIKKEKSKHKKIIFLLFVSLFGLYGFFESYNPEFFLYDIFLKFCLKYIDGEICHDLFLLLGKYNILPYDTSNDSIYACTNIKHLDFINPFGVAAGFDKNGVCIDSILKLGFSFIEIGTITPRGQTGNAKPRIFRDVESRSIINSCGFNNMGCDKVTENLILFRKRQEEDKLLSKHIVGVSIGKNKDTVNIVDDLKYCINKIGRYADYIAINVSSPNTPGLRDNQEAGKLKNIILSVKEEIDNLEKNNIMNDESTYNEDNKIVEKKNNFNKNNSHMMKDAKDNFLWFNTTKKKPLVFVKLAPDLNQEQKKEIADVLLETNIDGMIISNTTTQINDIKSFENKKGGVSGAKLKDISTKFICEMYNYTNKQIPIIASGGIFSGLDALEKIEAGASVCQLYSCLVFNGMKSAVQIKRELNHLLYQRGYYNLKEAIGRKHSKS
SMILES,z-score [1],z-score [2],z-score [3],composite z-score [4],z-score [5],z-score [6],z-score [7],z-score [8],z-score [9],composite z-score [10],composite z-score [11],composite z-score (XIP peptide (Xip251-270)),z-score [12],z-score [13],z-score [14],z-score [15]
C=C(CCCC)C(=O)CC[C@H](OC(=O)c1ccccc1-c1ccccc1C(=O)O)c1ccc(OCCO)cc1,0.359,-1.6 (inactive),-0.429 (inactive),-1.03 (inactive),0.203 (inactive),0.152 (inactive),0.373 (inactive),-0.636 (inactive),0.147,0.0652,2.21 (inactive),0.546,-3.08,-6.36 (inactive),0.0505 (inactive),-0.0839 (inactive)
O=C1C2C=CC(C(O)c3cccs3)N(Nc3ccc([N+](=O)[O-])cc3)C2C(=O)N1c1ccccc1 (stereo not given),0.626,0.348 (inactive),-0.125 (inactive),-1.63 (inactive),0.89 (inactive),-0.0522 (inactive),-0.958 (inactive),-0.0047 (inactive),-0.182,-0.177,0.396 (inactive),-0.0032,-0.965,-4.16 (inactive),-0.479 (inactive),-0.779 (inactive)
CC(C)=CCCC=C(C)C(O)C1C=CC2C(=O)N(c3ccccc3)C(=O)C2N1Nc1ccc(C#N)cc1 (stereo not given),-1.53,-0.101 (inactive),-1.79 (inactive),-1.49 (inactive),1.36 (inactive),-1.63 (inactive),-0.0959 (inactive),0.65 (inactive),-2.19,0.146,1.1 (inactive),0.621,0.221,0.884 (inactive),-0.0269 (inactive),-0.294 (inactive)
NC(=O)NCC#Cc1ccc2c(c1)[C@]1(C(=O)N2)[C@H](c2ccc(OCCO)cc2)N2[C@H](c3ccccc3)[C@H](c3ccccc3)OC(=O)[C@H]2[C@@H]1C(=O)NC[C@H](O)c1ccccc1,1.12,1.63 (inactive),0.473 (inactive),-0.256 (inactive),0.489 (inactive),2.58 (inactive),0.826 (inactive),0.107 (inactive),1.29,0.0697,-0.133 (inactive),0.594,-0.833,-3.2 (inactive),-0.261 (inactive),-0.572 (inactive)
C=C(CCCC)/C(=C/C[C@H](OC(C)=O)c1cccc(OCCO)c1)c1cnc2ccccc2c1,0.209,1.13 (inactive),-0.117 (inactive),-3.15 (inactive),-0.693 (inactive),1.75 (inactive),0.5 (inactive),0.211 (inactive),0.814,-0.0448,-0.0697 (inactive),0.0014,-2.57,-4.01 (inactive),-0.549 (inactive),-0.761 (inactive)
C[C@@H]1NC(=O)C([C@@H](C)OCc2ccccc2)NC(=O)[C@@]23C(=O)N[C@@H](Cc4ccccc4)C2[C@H](C)[C@@]2(C)O[C@H]2C3/C=C/C/C=C\CNC1=O (stereo not given in full),-0.847,-0.399 (inactive),0.026 (inactive),-0.0288 (inactive),0.625 (inactive),0.533 (inactive),-0.602 (inactive),-0.426 (inactive),-0.104,-0.291,-0.501 (inactive),-0.458,0.0074,-7.4 (inactive),-0.0202 (inactive),-0.0344 (inactive)
COc1ccc([Si](C)(C)[C@@H]2[C@@H](CC(=O)N(CCO)Cc3ccccc3)O[C@]3(C(=O)N(Cc4ccc(N5C(=O)c6cccc7cccc5c67)cc4)c4ccccc43)[C@H]2C)cc1,-1.17,1.21 (inactive),-1.48 (inactive),-0.992 (inactive),1.56 (inactive),2.5 (inactive),0.302 (inactive),-0.22 (inactive),-1.85,0.237,1.28 (inactive),0.577,-1.17,-1.19 (inactive),0.398 (inactive),-0.601 (inactive)
Cc1ccc(S[C@]2(C(=O)NC(C)C)CC(=O)N(C3CCCCC3)[C@@H]2c2ccc(CO)cc2I)cc1,0.748,0.27 (inactive),-0.611 (inactive),0.62 (inactive),0.462 (inactive),1.16 (inactive),0.384 (inactive),-0.138 (inactive),-2.01,-0.0559,0.814 (inactive),0.864,-1.31,-4.43 (inactive),0.243 (inactive),0.202 (inactive)
C=CCOC(=O)[C@H]1[C@@H]2C(=O)O[C@@H](c3ccccc3)[C@@H](c3ccccc3)N2[C@@H](c2ccc(OCCOC(=O)[C@H]3C[C@H]4C(=O)N[C@@H](CC(C)C)C(=O)N4[C@H]3c3ccc(O)cc3)cc2)[C@]12C(=O)Nc1ccccc12,0.0682,1.1 (inactive),0.407 (inactive),-0.976 (inactive),2.65 (inactive),2.67 (inactive),0.376 (inactive),1.02 (inactive),0.862,-0.0078,0.386 (inactive),0.818,-1.49,0.832 (inactive),0.109 (inactive),-0.0249 (inactive)
COC(=O)[C@@]1(Cc2ccc(F)cc2)[C@H]2c3cc(C(=O)N4CCCC4)n(CCc4ccccn4)c3C[C@H]2CN1C(=O)c1ccccc1,-0.386,0.842 (inactive),-0.232 (inactive),0.224 (inactive),0.647 (inactive),0.564 (inactive),-0.803 (inactive),-0.588 (inactive),-0.102,0.0853,0.405 (inactive),-0.189,-1.31,-4.83 (inactive),0.227 (inactive),0.247 (inactive)

# From PubChem BioAssay
